Pf Dd2 inh – inhibitors of Plasmodium falciparum Dd2 growth; actives 4.3% (n = 120,000); P. falciparum Dd2 growth, SYBR Green, 72 h; AID 1347417; Potency, µM (titrated, usually from 28.9 µM), without a hit: top-dose activity, negative = inhibition, usual class: inhibitors; active = well fitted inhibition curve with a large enough effect;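 note: plate controls were DMSO vehicle for no effect and reference drug for full effect; nearly all actives have a fitted effect of over 65% in size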
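Infected erythrocytes (Dd2, 0.3% parasitemia, 2.5% hematocrit final) are added to compound in RPMI-1640/Albumax II medium, grown 72 h at 37C in low oxygen, then lysed with saponin/Triton-X containing SYBR Green and read by fluorescence.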
Numbers without * were called inactive; i = inactive; [ ] = another dose, or the depositor's remark. Only a selection was taken, and hits are over-represented in it overall. Potency is the fitted concentration of half-maximal effect.

SMILES	Pf Dd2 inh
CCOC(=O)C1CCN(Cc2ccccc2OCC(O)CN(C)C2CCCCC2)CC1 (stereo not drawn)	10µM*
O=C(NC1CCCN(c2cc(-c3ccc(F)cc3)[nH]n2)C1)c1cccc(F)c1 (stereo not drawn)	-7%
COC(=O)c1ccc(CSc2nc3c([nH]c4ccccc43)c(=O)n2-c2ccc(OC)cc2)o1	-10%
O=C(NCCC1CCN(C(=O)Nc2ccc(F)cc2F)CC1)c1cccc(F)c1	-23%
Cc1ccc(C(=O)Nc2ccc3c(N4CCOCC4)ncnc3c2)cc1C	11µM*
CC(C)(C)C1CCC2(CC1)NC(=O)N(CC(=O)Nc1ccc(F)cc1F)C2=O (stereo not drawn)	i
COc1ccc(NC(=O)N[C@@H]2C=C[C@@H](c3c(C)nn(-c4ccc(C(C)C)cc4)c3C)C2)cc1	11µM*
NC(=O)[C@H]1CCCN1Cc1c(C(=O)N2CCCCCCC2)nc2sccn12	-13%
Cc1cc(C)cc(NC(=O)C2CCCN2S(=O)(=O)c2ccc3c(c2)C(C)(C)C(=O)N3C)c1 (stereo not drawn)	-12%
O=C1c2cc(N3CCOCC3)nc(-c3ccc(F)cc3)c2CN1Cc1ccccc1	-12%[44.1 µM]
CCN(CC)CCCNC(=O)c1nn(-c2ccc(OC)c(Cl)c2)c(=O)c2c1c1ccccc1n2C	1µM*
C[C@@H]1CN(C2CCN(Cc3cnn(C)c3C3CC3)CC2)C[C@H](C)O1	1%
CCOCc1nc(C2CCCN(C(=O)Cc3cccc(C)c3)C2)no1 (stereo not drawn)	20%
CC(C)=CCn1c(-c2cc(C)oc2C)cn2cc(C(=O)N[C@@H](C)C(N)=O)nc2c1=O	-7%
COc1ccc(CN2CC[C@@H](CO)N(C)c3nc(C)ccc3C2)cc1	-11%[44.1 µM]
Cc1ccc2oc(C(=O)Nc3ccc(S(=O)(=O)Nc4nc(C)cc(C)n4)cc3)cc(=O)c2c1	i
Cc1cccc(N2C(=O)C(CC(=O)Nc3cccc(F)c3)N(CCc3ccncc3)C2=O)c1 (stereo not drawn)	-18%
CC(C)n1ccnc1CN1CCCC12CCN(c1ccc(C(F)(F)F)cn1)CC2	13µM*
COc1ccc(CCNC(=O)CCCn2c(=O)c3ccccc3n(CC(=O)Nc3cc(Cl)ccc3C)c2=O)cc1OC	-4%
Cc1nn2c(c1-c1ccccc1C(C)C)N(Cc1ccc(C(=O)O)s1)CCC2	-15%[44.1 µM]
CCC1Oc2ccc(NC(=O)COc3ccccc3)cc2CN(Cc2cccc(OC)c2)C1=O (stereo not drawn)	-4%
CC(=O)C1=C(c2ccc(Cl)c(Cl)c2)N(C(C)=O)n2cnnc2S1	1.1µM*
CCCCNc1nc2c(-c3cccc(C)c3)nnn2c2ccccc12	21%
CCN(CC)C(=O)CCc1c(C)nn(-c2cccc(C)c2)c1Oc1ccc(F)cc1F	i
OCCc1cc(CC2(NCc3ccc(C(F)(F)F)cc3)COC2)no1	-1%[44.1 µM]
SMILES	Pf Dd2 inh
COCC1CN(C2CCC2)CC12CCN(Cc1cnn(C(C)C)c1)CC2 (stereo not drawn)	7%
O=C(Cc1ccccc1)N1CCC2(CC1)COc1ccccc1NC2=O	-7%
O=C(N[C@@H]1CN(Cc2cc(F)cc(F)c2)C[C@H]1CO)c1ccccc1	10µM*
CCN(CC)C(=O)C[C@@H]1c2nc(NC(=O)c3cccs3)sc2C[C@@H]2[C@](C)(CO)[C@H](O)CC[C@]21C	4µM*
CN1CCC(NC(=O)C2(C)CCCc3cnc(NCc4ccccc4)nc32)CC1 (stereo not drawn)	-21%[44.1 µM]
C=Cc1ccc(CSc2nc(-c3ccccc3C)nc3c2Cc2c(CO)cnc(C)c2O3)cc1	5.6µM*
CN1CCN(C(=O)Nc2cccc(Cl)c2)c2cccnc21	30%
CCCCN(CCCC)CCNC(=O)c1cn(C)c2ccc(S(=O)(=O)N3CCCC3)cc2c1=O	i
Cc1ccc(Cl)cc1N1CCN(C(=O)c2cc3ccc4cccnc4c3[nH]2)CC1	-2%
CC(C)NC(=O)NC[C@H]1O[C@@H](CC(=O)N(C)Cc2ccccc2)[C@H](O)[C@@H]1O	34%[44.1 µM]
COc1cc(OC)nc(N2C[C@H]3OC(=O)N(Cc4ccccc4OC)[C@H]3C2)n1	3.5µM*
Cc1nc(N2CCOCC2)c2c(C(=O)N3CCN(c4ccccc4)CC3)c(C)oc2n1	32%
O=C(c1ccc2nccnc2c1)N1C[C@H]2CC[C@@H]1CN(C1CCOCC1)C2	1%
COc1ccc(N2CC(c3noc(-c4ccc(Cl)cc4)n3)CC2=O)cc1 (stereo not drawn)	i
CCc1nc(-c2c3n(c(=O)n(CC(=O)Nc4ccccc4F)c2=O)CCCCC3)no1	i
Cc1ccc(-c2cc3ncc(C(=O)c4cc(Cl)c(C)cc4O)cn3n2)cc1	i
COc1ccc(-c2cc3nc(C)c(CCC(=O)N4CCN(c5ccccc5)CC4)c(C)n3n2)c(OC)c1	30%
CCCNC(=O)Cc1csc2nc(C)c(-c3cc(C)n(-c4ccc(C)cc4)n3)c(=O)n12	i
CN(C)C(=O)C1CN(C(=O)c2cccc(Br)c2)CC12CCOCC2 (stereo not drawn)	3%
CCOc1ccc(C2C=C(c3cccc(OC)c3)Nc3nnnn32)cc1 (stereo not drawn)	i
CC(C)c1ccc(S(=O)(=O)N2CCC3(CCCNC3)C2)cc1 (stereo not drawn)	5µM*
Cc1ccc(-n2ncc3c2CCCC3NS(=O)(=O)N2CCCC2)cc1C (stereo not drawn)	4%
C[C@]1(CO)[C@H]2Cc3sc(NC(=O)C4CCC4)nc3[C@@H](CC(=O)N3CCOCC3)[C@]2(C)CC[C@H]1O	i
CCCCC(=O)NC1CCN(c2cnn(CCOC)c(=O)c2)CC1	17%
Cn1c(CN2CCN(c3cnccn3)CC2)nnc1C1CC(N)C1 (stereo not drawn)	-4%
SMILES	Pf Dd2 inh
NC(=O)[C@H](CC1CCCCC1)NC(=O)[C@@H]1CN(C(=O)Nc2ccccc2)CCN1C(=O)C1CCCCC1	41%
COCCNC(=O)CCCN1C(=O)COc2ccc(C(=O)COc3ccccc3F)cc21	i
COc1ccc(CN2CCn3c(nn(-c4cccc(Cl)c4)c3=O)C2)cc1	-18%
CN(C)CCC(=O)N1Cc2ccccc2CC2(CCCN2C)C1 (stereo not drawn)	2%
Cc1cn2nnc(C(=O)N3CCC(C(=O)NCc4ccccc4)CC3)c2c(=O)[nH]1	i
CC(C)CCNC(=O)Cn1nc(N2CCN(c3ccccc3)CC2)ccc1=O	4%
CN1C(=O)C(C)(C)c2cc(S(=O)(=O)NCc3ccc(C(=O)Nc4ccc(Cl)cc4)cc3)ccc21	-26%
COc1ccc(-c2cn3c(n2)sc2cc(C(=O)Nc4ccc(C)cc4C)ccc23)cc1	-8%
Cc1cccc(-n2ncc(C(=O)Nc3ccc4c(c3)OCO4)c2C2CCN(C(=O)OC(C)(C)C)CC2)c1	10µM*
O=C(NCCc1noc(C2CCCO2)n1)c1cnc(-c2cccnc2)nc1 (stereo not drawn)	-5%
Fc1ccc2nc(CO[C@H]3CN(CC4CC4)C[C@H]3F)[nH]c2c1	11µM*
CCN1c2cc(C(=O)NCc3ccc(Cl)cc3)ccc2C(=O)N2CCCCC21 (stereo not drawn)	8.9µM*
CCNC(=O)CCc1c(C)nn(-c2ccccc2)c1Oc1ccccc1F	i
CCOC(=O)c1c(C)[nH]c(C)c1S(=O)(=O)N1CCCC(C(=O)N2CCN(c3ccccc3)CC2)C1 (stereo not drawn)	21%
Cc1ccc(NC(=O)Cn2c(N3CCCCC3)nc(C)c(C)c2=O)cc1C	i
O=C(c1ccccc1Cl)N1CCC2(CC1)OCC(C(=O)N1CCCC1)N2C(=O)c1ccccc1 (stereo not drawn)	-8%
Cc1nc(C(=O)N2CCOc3c(O)cc(-c4cccc(Cl)c4)cc3C2)c(C)o1	-19%
O=C(CC1N=C2c3ccccc3N=C(SCc3ccccc3F)N2C1=O)NCc1cccs1 (stereo not drawn)	i
O=Cc1ccccc1-c1ccc(OC(F)(F)F)cc1	-5%[76.6 µM]
Cc1ccccc1Cc1c(C)nc2nc(SCC(=O)NCCc3ccc(Cl)cc3)nn2c1C	18%
